# Laboratory results from PubChem BioAssay (NCI).
# This is part of a sample that, as a whole, favours compounds with a hit. Of some 83,000 tested, about 20% had one in any assay.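 Values shown are percent growth following 48 h exposure of cells in 96-well plates to a single concentration of compound; below 10 was considered active.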 A number with no mark means an inactive call. Active and inactive are the calls of the source.
# Tested on: MDA-MB-468 breast
# Assay: NCI-60 one-dose screen, 48 h (100 = growth as untreated, 0 = no growth, -100 = all killed)
# Settings: 10 µM unless noted
row,SMILES,growth
1,COC(=O)c1ccc(C2Nc3ccc(S(=O)(=O)Nc4ccc(C)c(C)c4)cc3C3OCCC23)cc1 (stereo unspecified),54.7%
2,N#CN1CC[C@H](C(=O)Nc2cc3cc(C(N)=O)ccc3cn2)C1,-46.2% (active)
3,O=C(Nc1ccccc1OC(=O)c1ccccc1)c1ccccc1,59%
4,C(=C1c2ccccc2-c2ccccc21)c1ccncc1,0.207% (active)
5,C=CC(O)CCC (stereo unspecified),109%
6,O=c1c2cc(Cl)ccc2oc2ccc(OCCCCCN3CCCCC3)cc12,59.9%
7,O=C(CCc1nnc(-c2c(Cl)cccc2Cl)o1)c1nc2ccccc2[nH]1,-2.19% (active)
8,CCCCN1C(=O)/C(=c2\sc3n(c2=O)C2C(NN=3)N(CC)C(=O)N2CC)c2cc(Cl)ccc21 (stereo unspecified),56.2%
9,COc1cccc(-c2nnc(COc3ccc(-c4nc5ccc(C)cc5[nH]4)cc3OC)o2)c1,71%
10,O=C(Nc1ncc(Cc2ccccc2)s1)c1ccc2c(c1)OCCCO2,7.91% (active)
11,COc1ccc(C(=O)/C=C/c2c(OC)cc(OC)cc2OC)c(OC)c1,-25.1% (active)
12,CC(C)Sc1nc(Cl)c(C#N)c(-c2ccc(F)cc2)n1,98.9%
13,COc1ccc(-c2nc(N/N=C/c3c[nH]c4ccccc34)nc(N3CCOCC3)c2C#N)cc1,97.8%
14,COc1ccc(/C(=C\c2ccc3c(c2)OCO3)C(=O)Nc2nc3ccccc3s2)cc1,114%
15,Nc1ccc(N)c2c1C(=O)c1cccc([N+](=O)[O-])c1C2=O,54.8%
16,CN1Cc2c(cc(CN3CCCCC3)n2C)C(c2ccc(Br)cc2)C1 (stereo unspecified),56.2%
